Reference: PubChem BioAssay AID720697 (Broad Institute, 2013)
Measured potencies and affinities stand elsewhere. Inconclusive results are not listed. Active and inactive are the calls of the source.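 How the source made its calls: active means signal loss with fitted half-maximal concentration at or below twice the top valid tested dose in every test run; inconclusive means runs disagree, flat 30 to 70% signal loss, or poor fit; inactive means all runs flat, opposite direction, or potency beyond limit.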

Experiment: HEK293T cytotoxicity, dose response, cytotoxicity control for miR-122 modulator project, cell-based, inhibitor set, cherry-pick, set 2 (AID 720697)

Row | Structure (SMILES) | outcome
1 | COc1ccc(C2SCC(=O)Nc3c2c(=O)[nH]n3C2CCCCCC2)cc1 (configuration not stated) | inactive
2 | COc1ccc2c(c1)c(CCN)c(C)n2Cc1ccccc1 | inactive
